Compound activity as filed in PubChem.
aSyn UTR inh – MLPCN primary screen, SNCA 5' untranslated region; inhibition, % (tested at 7.5 µM); alpha-synuclein 5'UTR reporter, inhibitor activity; 300,000 compounds, 0.82% hits; in the data active = inhibition above about 60%;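 also: H4 neuroglioblastoma cells stably carrying SNCA 5'UTR luciferase fusion; 0% = DMSO wells and 100% = positive control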
APP transl inh – inhibitors of APP translation via 5'UTR reporter, primary screen, APP 5'UTR luciferase, SH-SY5Y cells | SH-SY5Y APP 5'UTR-luciferase reporter, luminescence | inhibition, % at 2 µM | 190,000 compounds, 0.82% hits | AID 1285, 2008;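 active = inhibition above a set limit, derived from the sample mean plus 3 SD, cut at about 45% in these data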
BaF3 parental – parental Ba/F3 cell viability inhibition, counter-screen for JAK2V617F inhibitor project, murine pro-B, CellTiter-Glo luminescence | CellTiter-Glo ATP luminescence | inhibition, % at 5.6 µM | 220,000 compounds, 1.1% hits | AID 1486, 2009;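 active = inhibition above a per-campaign cutoff, the mean inhibition of all tested compounds plus 3 SD, cut at about 27% in these data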;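 also: 0% = DMSO wells and 100% = JAK Inhibitor I control wells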
Ba/F3 V617F tox – reduced viability of JAK2V617F-dependent Ba/F3 cells, primary screen, JAK2V617F inhibitor project, cell-based, Ba/F3 EpoR-JAK2V617F, luminescence; ATP luminescence; inhibition, % at 5.6 µM; 220,000 compounds, 1.1% hits; AID 1446, 2008;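 active = inhibition above the campaign mean plus 3 SD over all tested compounds, cut at about 24% in these data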;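 also: cytokine-independent growth of Ba/F3 cells driven by EpoR plus mutant JAK2; 0% = DMSO-treated cells and 100% = JAK inhibitor I control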
KLF5 inh – KLF5 expression inhibitors, primary screen, DLD-1 cells, luminescence | inhibition, % at 5 µM | DLD-1 KLF5 promoter-luciferase reporter | 290,000 compounds, 0.23% hits;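 active = inhibition above a per-plate limit of that plate's mean compound inhibition plus 3 SD, cut at about 60% in these data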;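 also: 0% = DMSO wells and 100% = LY294002 at 200 µM; higher means less KLF5 promoter-driven luciferase light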
IEC-6 cytotox – cytotoxicity in IEC-6 intestinal epithelial cells, primary screen, cytotoxicity control for KLF5 inhibitor project, cell-based, luminescence; IEC-6 cytotoxicity, luminescence viability; inhibition, % at 5 µM; 290,000 compounds, 0.78% hits; AID 1825, 2009; in the data active = inhibition above about 22%;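 also: 0% = plate median of test compound wells and 100% = cytotoxic reference compound wells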
* = called active by the depositor; ? = inconclusive; / = no result given. Compounds with a hit are over-represented: about 2.2% of the library has one in this group of screens.

SMILES	aSyn UTR inh	APP transl inh	BaF3 parental	Ba/F3 V617F tox	KLF5 inh	IEC-6 cytotox
CCO[C@H]1OC(C(=O)NCc2nc3ccccc3[nH]2)=C[C@@H](c2ccc(Br)cc2)[C@@H]1CCCO	-4	/	/	/	/	/
COc1cccc(NC(=O)CSc2nc3ccccc3nc2N2CCOCC2)c1	30	/	/	/	8	1
C=C1C(=O)C=C2CN(C(=O)c3ccccc3)[C@@](Cc3ccc(F)cc3)(C(=O)OC)[C@@H]12	?	96*	92*	97*	-6	27*
Cc1ccccc1NC(=O)c1cc(S(=O)(=O)N2CCOCC2)cn1C	-17	/	/	/	-12	-6
c1sc2[n+](c1C13CC4CC(CC(C4)C1)C3)CCS2	-1	3	61*	63*	-4	6
O=C(NC(c1ccccc1)c1ccccc1)c1ccc(CO)cc1	-7	/	/	/	-21	0
CCOC(=O)c1sc(NC(=O)c2cccc(S(=O)(=O)N3c4ccccc4CC3C)c2)cc1C (centres undefined)	80*	-4	0	-7	-45	0
O=C(CNc1cccc(S(=O)(=O)N2CCCC2)c1)Nc1ccc(F)cc1F	8	/	/	/	/	/
COc1ccc(-c2nnc(SCc3nc4ccccc4c(=O)[nH]3)o2)cc1	-70	/	53*	0	-11	2
Cc1ccc(-n2nc3ccc(NC(=S)NC(=O)/C=C/c4ccco4)cc3n2)cc1	-96	-18	-1	-4	-57	-3
CN(CC(=O)Nc1ccc(Cl)c(C(F)(F)F)c1)C(=O)Cc1ccsc1	7	/	/	/	/	/
CCN1CCN(C(=S)Nc2ccc(Cl)cc2)CC1	-5	-5	35*	25*	14	-1
CC(=O)Nc1ccc(S(=O)(=O)N(C)CCOCc2ccccc2)cc1	14	2	43*	6	4	3
NC(=O)C1CCN(C(=O)c2ccccc2SCC(=O)NCC2CCCCC2)CC1	-26	/	/	/	-37	2
COc1ccc(-n2ccnc(SCC(=O)NCc3ccc(C)cc3)c2=O)cc1Cl	-20	/	/	/	/	/
c1coc(CNc2nc3ccccc3s2)c1	-137	/	/	/	-127	-5
CC(=O)N1CCc2c(sc(NC(=O)c3ccc(S(=O)(=O)N(C)C)cc3)c2C#N)C1	5	4	4	-2	-25	-5
CCN(CC)CCNC(=O)c1cc2c(-c3ccc(Cl)cc3)nn(C)c2s1	-43	9	8	3	-12	9
Brc1ccc(-c2csc3[n+]2CCCCC3)cc1	23	0	55*	55*	-25	0
O=C(COc1cccc2cccnc12)Nc1ccccc1N1CCOCC1	-7	-16	4	1	-20	5
CCOc1ccc(S(=O)(=O)NCc2ccncc2)cc1NC(=O)c1ccccc1F	-4	/	/	/	-16	3
Cc1cc(Sc2nnc(N)s2)c2ccccc2n1	-56	/	77*	96*	18	18
COc1cc(NC(=S)NCCc2ccc(S(N)(=O)=O)cc2)c(OC)cc1Cl	-9	14	3	4	-32	5
N=c1ccn(Cc2ccc(F)cc2)cc1	4	/	61*	70*	-7	-4
O=C(NNC(=O)c1ccc([N+](=O)[O-])o1)c1ccccc1	-34	-12	-4	-2	-7	2
SMILES	aSyn UTR inh	APP transl inh	BaF3 parental	Ba/F3 V617F tox	KLF5 inh	IEC-6 cytotox
CCC(C(=O)Nc1cc(Cl)c(OC)cc1OC)c1ccccc1 (centres undefined)	-7	0	8	1	0	3
CCCCCCN1C=CC(=C2C(=O)c3ccccc3C2=O)C=C1	107*	-48	11	5	-92	5
Cc1cc(C)cc(NC(=O)/C(C#N)=C/c2cn(CC(=O)NCc3ccco3)c3ccccc23)c1	111*	25	7	1	-33	0
CCC(=NCCc1c(C)[nH]c2ccc(OC(F)(F)F)cc12)C1=C(O)CC(c2ccccc2)CC1=O (centres undefined)	107*	78*	4	-1	-25	-12
COc1ccc(NC(=O)CSc2nc3ccccc3c(=O)n2CCCC(=O)NCC2CCCO2)c(OC)c1 (centres undefined)	24	/	/	/	-9	3
C[N+]1(CC(=O)OC2CCCCCCCCCCC2)CCCC1	19	-3	72*	73*	-8	9
